# Experimental data published in PMC4336329 (PLoS ONE, 2015).
# In all, about 310,000 compounds went through this assay and about 14,000 (4.5%) showed an effect of 50% or more. The effect is printed as a negative number. This excerpt belongs to a sample that is enriched for strong results.
# Biological target: human ether-à-go-go-related gene (hERG) potassium channel (human, UniProt Q12809)
# Experiment: primary screen, population patch clamp on CHO cells stably expressing hERG; higher = less effect of the substance
# 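Also: peak tail current of the secondary pulse compared with the same well before compound.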
# Chain of human ether-à-go-go-related gene (hERG) potassium channel (Q12809 whole entry, looked up): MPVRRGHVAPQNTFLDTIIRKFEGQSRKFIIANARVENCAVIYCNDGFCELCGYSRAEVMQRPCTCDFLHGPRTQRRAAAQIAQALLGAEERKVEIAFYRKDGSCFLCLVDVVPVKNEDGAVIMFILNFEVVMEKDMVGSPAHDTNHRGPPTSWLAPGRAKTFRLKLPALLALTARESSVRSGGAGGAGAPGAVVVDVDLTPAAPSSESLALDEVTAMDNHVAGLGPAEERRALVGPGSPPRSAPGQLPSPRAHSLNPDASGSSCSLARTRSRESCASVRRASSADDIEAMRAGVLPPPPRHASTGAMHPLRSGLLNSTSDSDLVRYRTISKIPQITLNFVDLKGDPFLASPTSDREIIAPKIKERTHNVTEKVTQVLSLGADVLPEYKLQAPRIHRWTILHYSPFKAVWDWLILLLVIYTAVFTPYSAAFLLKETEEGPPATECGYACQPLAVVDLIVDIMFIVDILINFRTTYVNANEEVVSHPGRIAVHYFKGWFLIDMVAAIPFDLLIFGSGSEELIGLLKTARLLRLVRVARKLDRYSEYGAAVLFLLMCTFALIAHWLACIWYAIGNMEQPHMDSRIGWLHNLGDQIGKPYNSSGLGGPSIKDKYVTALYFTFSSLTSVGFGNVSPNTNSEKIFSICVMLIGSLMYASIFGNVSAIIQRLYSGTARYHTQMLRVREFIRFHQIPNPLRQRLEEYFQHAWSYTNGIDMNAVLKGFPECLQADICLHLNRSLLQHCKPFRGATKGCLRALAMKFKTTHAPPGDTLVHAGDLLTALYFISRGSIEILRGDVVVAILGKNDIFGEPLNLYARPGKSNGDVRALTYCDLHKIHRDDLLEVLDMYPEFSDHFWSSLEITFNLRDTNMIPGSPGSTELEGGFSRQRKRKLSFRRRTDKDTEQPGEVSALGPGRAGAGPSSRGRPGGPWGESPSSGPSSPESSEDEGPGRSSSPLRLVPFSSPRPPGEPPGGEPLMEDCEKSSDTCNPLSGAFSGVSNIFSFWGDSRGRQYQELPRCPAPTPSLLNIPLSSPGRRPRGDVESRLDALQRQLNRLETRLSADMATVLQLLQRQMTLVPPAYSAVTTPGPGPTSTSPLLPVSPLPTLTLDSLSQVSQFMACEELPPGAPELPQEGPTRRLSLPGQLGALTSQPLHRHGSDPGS
row,SMILES,"hERG current change (%, negative = inhibition) at 10uM"
1,Cc1ccc(N=Nc2c(O)[nH]c(=O)[nH]c2=O)c([N+](=O)[O-])c1,-5.68%
2,COc1ccc(C2C3=C(CCCC3=O)N(CC(=O)O)C3=C2C(=O)CCC3)cc1Cl,23.8%
3,CC(=O)Nc1ccc(N2C(=O)CSC2c2cccc([N+](=O)[O-])c2)cc1 (stereo not shown),15.6%
4,COc1ccc(-c2cc(C(F)F)nc(-n3nc(C)cc3C)n2)cc1,11.7%
5,CC(C)CC(=O)N1CCC(N(CCc2ccccc2)Cc2ccccc2)CC1.O=C(O)C(=O)O,-46.8%
6,COc1ccccc1NS(=O)(=O)c1ccc(O)c(NC(=S)NCC2CCCO2)c1 (stereo not shown),7%
7,COc1ccccc1NC(=O)CSc1ccc2nnc(-c3ccc(C)cc3)n2n1,-26.6%
8,CN1C2CCC1CC(NC(=O)c1ccc(Cl)cc1)C2 (stereo not shown),7.55%
9,CCn1c(=O)c2c(nc3n2CCCN3Cc2ccccc2)n(C)c1=O,-18.2%
10,N#Cc1ccccc1NC(=S)NC(=O)c1cccnc1,13.7%
11,COc1ccc(C(=O)N(c2ccc(C)cc2)C2C=CS(=O)(=O)C2)cc1OC (stereo not shown),9.79%
12,CCc1nc2c(c(=O)c3ccccc3n2C)c(=O)n1CCc1ccc(OC)cc1,-74.9%
13,CCC(C)NC(=O)c1ccccc1NC(=O)Nc1ccccc1 (stereo not shown),3.24%
14,O=C(CN1CCN(c2ncc(C(F)(F)F)cc2Cl)CC1)N1CCN(c2ncc(C(F)(F)F)cc2Cl)CC1,11.7%
15,CCOC(=O)c1ccc(COC(=O)CNC(=O)CNC(=O)Cc2ccccc2)cc1,-57.2%
16,CC1=CC2=NC(=O)CC(C)(C(=O)N(CC(=O)NC3CCCC3)c3cc(C)cc(C)c3)N2C=C1 (stereo not shown),17.9%
17,COc1ccc(S(=O)(=O)N2CCC(Cc3ccccc3)CC2)cc1NC(C)=O,20.5%
18,Cc1cccn2c(=O)c(/C=C(\C#N)S(=O)(=O)c3ccccc3)c(N3CCN(C)CC3)nc12,-45.5%
19,Cc1cccc(C)c1NC(=O)CSc1nc(-c2ccco2)cc(C(F)(F)F)n1,4.77%
20,O=C(NCc1ccccc1CN1CCCC1)C1CCN(S(=O)(=O)c2ccc(F)c(F)c2)CC1,-59.1%
21,CCS(=O)(=O)N1N=C(c2ccc(NS(C)(=O)=O)cc2)CC1c1ccccc1 (stereo not shown),-62.1%
22,Clc1ccc(-c2cnc3ccccc3n2)cc1,9.07%
23,CCS(=O)(=O)Nc1cccc(C2=NN(C(=O)c3ccco3)C(c3ccco3)C2)c1 (stereo not shown),-4.98%

row,SMILES,"hERG current change (%, negative = inhibition) at 10uM"
1,CCCCCCn1c(NCC)nc2c1c(=O)[nH]c(=O)n2C,-14.7%
2,COc1cc(NC(=O)C(=O)NCCN(C)C)c(OC)cc1Cl,8.41%
3,CCN(CC)C(=O)C1CCCN(Cc2cccc(Oc3ccccc3)c2)C1 (stereo not shown),-19.6%
4,CC(=O)Nc1ccc(S(=O)(=O)N2CCCC(C(=O)N3CCN(c4ccccc4)CC3)C2)cc1 (stereo not shown),-50.9%
5,Cc1cc(C(=O)NCCN2C(=O)S/C(=C\c3cccs3)C2=O)ccc1[N+](=O)[O-],-1.91%
6,COc1ccccc1N1CCN(CC(O)COc2ccc3c(C)cc(=O)oc3c2)CC1 (stereo not shown),-24.7%
7,CC(C)CNC(=O)C1CCN(S(=O)(=O)c2ccc(-n3cnnn3)cc2)CC1,-55.3%
8,CCOC(=O)C1(Cc2ccc(Cl)cc2)CCN(Cc2nccn2CC)CC1,-67.6%
9,Cc1[nH]c2ccccc2c1C(=O)CN1CCN(C/C=C/c2ccccc2)CC1,-73.4%
10,O=C(c1ccco1)N1N=C(c2ccc(Cl)cc2)CC1c1ccco1 (stereo not shown),15%
11,CNC(=O)n1cc(C)c(-c2cccs2)n1,5.15%
12,COC(=O)CN=Cc1c(C)[nH]n(-c2ccccc2)c1=O,-1.99%
13,COc1ccc(/C=C2\SC(=S)N(CCC(=O)Nc3ccccn3)C2=O)cc1OC,26.2%
14,CCOc1ccc(C(=O)OCC(=O)NC2CCCC2)cc1OCC,8.34%
15,CCC/C(=N\NC(=O)c1ccc(CSc2nncn2C)cc1)c1ccccc1,-8.28%
16,O=C1NC(=O)/C(=C\c2ccc(Br)o2)S1,21%
17,CCc1cc2ccc(C)cc2nc1SCC(=O)NNC(=O)c1ccco1,12%
18,Cn1c(CCN2CCCCC2)nc2cc([N+](=O)[O-])ccc21,-70.2%
19,O=C(CCCN1C(=O)c2ccccc2C1=O)N1CCc2ccccc2C1,-27.2%
20,CC(OC(=O)CCCNC(=O)c1ccc(Cl)cc1)C(=O)N(C)Cc1ccccc1 (stereo not shown),-54.2%
21,Cc1cc(C)cc(OCC(=O)Nc2ccc(N3CCCC3)cc2)c1,11.9%
22,O=C(CCn1c(=O)[nH]c2ccccc2c1=O)Nc1ccccc1,16.4%
23,OC[C@H]1O[C@@H](n2cnc3c(NC4CCCC4)ncnc32)[C@H](O)[C@@H]1O,10.4%

row,SMILES,"hERG current change (%, negative = inhibition) at 10uM"
1,COc1cc(CN2CCC(Cc3ccccc3)CC2)cc(OC)c1OC.O=C(O)C(=O)O,-52.8%
2,O=C(COC(=O)c1cc(Cl)ccc1O)NC(=O)NCc1ccccc1,4.6%
3,Oc1oc(-c2ccccc2)nc1C=NCc1ccncc1,-7.6%
4,COc1ccc(CN2CCC(C(N)=O)CC2)cc1OCc1ccccc1.O=C(O)C(=O)O,-19.1%
5,O=c1c(-c2nnc(SCc3ccc(Cl)cc3)o2)cccn1Cc1ccccc1,-46.2%
6,COC(=O)C1=C(C)N=C2SC(C)C(=O)N2C1c1cccs1 (stereo not shown),7.16%
7,CCCCNC(=O)c1onc(CSc2ccc(Cl)cc2)c1C(=O)NCCCC,-20.5%
8,Cc1ccc(NC(=O)CCN2CCCCC2)cc1.Cl,-0.243%
9,Cc1nc(N2CCN(Cc3ccc(Cl)cc3)CC2)c2oc3ccccc3c2n1,-19.3%
10,Cc1ccc2[nH]c(=O)c(CNS(=O)(=O)c3ccccc3)c(-c3ccccc3)c2c1,16.2%
11,Cc1ccccc1-n1c(SCC(=O)N(C)C2CCS(=O)(=O)C2)nc2ccccc2c1=O (stereo not shown),11.6%
12,CN(C)S(=O)(=O)c1cc(NC(=O)CN2CCN(c3ccccc3F)CC2)ccc1Cl,5.43%
13,O=c1c2c3c(sc2n(CCN2CCCC2)c(=O)n1Cc1ccccc1)CCCCC3,-34.7%
14,CCOC(=O)c1cnc2ccc(OCC)cc2c1NCc1ccccc1OC,4.45%
15,COCCNC(=O)C1CC(=O)N(c2ccc(F)c(Cl)c2)C1 (stereo not shown),-2.89%
16,CCNC(=O)N1CCCC(C(=O)c2ccc(C(F)(F)F)cc2)C1 (stereo not shown),-23.4%
17,CCCCc1nc2c(C)c(N)cnc2n1Cc1cccc([N+](=O)[O-])c1,-44.1%
18,O=C(c1ccco1)N(Cc1ccc(Cl)cc1)C1CCS(=O)(=O)C1 (stereo not shown),-11.6%
19,CN(C)c1cccc(C(=O)Nc2ccc(N3CCOCC3)cc2)c1,2.06%
20,CC(C)C[C@H](NC(=O)C1CC(=O)N(c2ccc(F)cc2)C1)C(=O)N1CCCCC1 (stereo partly shown),-0.716%
21,COc1cc(/C=C/CN2CCN(CCC(C)C)C(CCO)C2)ccc1O (stereo not shown),23%
22,Cc1occc1C(=O)NC1CCCN(Cc2ccc(CC(C)C)cc2)C1 (stereo not shown),-38%
23,Cc1onc(-c2c(F)cccc2Cl)c1C(=O)NCc1cccs1,-21.2%

row,SMILES,"hERG current change (%, negative = inhibition) at 10uM"
1,COc1ccc2oc(C(=O)N(C)Cc3ccc(OC(F)F)cc3)c(C)c2c1,-53.8%
2,O=C(c1ccco1)N1CCN(C(=O)c2ccc(-c3cccc(C(F)(F)F)c3)o2)CC1,-79.9%
3,CCOC(=O)C1CCCN(c2c(N3CCN(c4ccccn4)CC3)c(=O)c2=O)C1 (stereo not shown),-55.5%
4,O=[N+]([O-])c1ccc(S(=O)(=O)N2CCN=C2SCc2cccnc2)cc1,-68.1%
5,CC1(C)Cc2ccccc2-c2nc3n(c(=O)c21)CCCS3,12.8%
6,CC1=C(/C=C/c2ccccc2)CCN(C)C1.Cl,-24.6%
7,CCOc1cc(C(=O)N2CCC(CC3CC(c4ccccc4)=NO3)(C(=O)NCc3ccc(OC)cc3)CC2)cc(OCC)c1OCC (stereo not shown),-8.88%
8,CC1CCC[C@H](O)CCCCCc2cc(O)cc(O)c2C(=O)O1 (stereo partly shown),5.64%
9,Cc1cccc(C)c1NC(=O)CSc1nnc(-c2ccco2)c(-c2ccco2)n1,-67.1%
10,CCOC(=O)C1CCCN(C(=O)CCC(=O)Nc2ccc3nc(N4CCOCC4)cc(C)c3c2)C1 (stereo not shown),-23.7%
11,COc1ccc(CN2CCN(c3ccccn3)CC2)cc1OCc1ccccc1,-67.9%
12,Oc1cccc(CCC2CCCCN2Cc2cn[nH]c2-c2ccc3c(c2)OCO3)c1 (stereo not shown),-66.2%
13,Cc1ccc(C(=O)N2CCN(c3ncnc4c3cnn4-c3ccccc3)CC2)cc1,-0.928%
14,C[N+]1(C)[C@@H]2CC[C@H]1CC(OC(=O)C(c1ccccc1)c1ccccc1)C2.[I-] (stereo partly shown),18%
15,O=C(O)c1ccc(N2C(=O)c3cccnc3C2=O)cc1,16.9%
16,O=C(N/C(=C/c1cccc([N+](=O)[O-])c1)C(=O)N1CCOCC1)c1ccc(Br)cc1,-46.6%
17,O=C(c1ccc(COc2ccc(Cl)cc2Cl)o1)N1CCCC1,-43.1%
18,COc1ccc(CNC(=O)CN(Cc2ccccc2)C(=O)CCC(=O)Nc2ccccn2)cc1,-55.9%
19,COc1ccc(NC(=O)CCC(=O)c2cccs2)cc1Cl,17.6%
20,O=S(=O)(c1ccc(F)cc1)N1CCN(CC(O)COCc2cccs2)CC1 (stereo not shown),-18.5%
21,CCOc1cc(CNCC(C)C)c(Cl)cc1OCC(=O)Nc1ccccc1,-15.2%
22,Cl.Nc1ccc2c(c1)OCCOCCOCCOCCOCCO2,-33.5%
